# Assay results as given in PubChem BioAssay AID463213 (Sanford-Burnham Center for Chemical Genomics, 2010).
# The whole screen tested about 7,400 compounds, of which about 4,100 (55%) were called active. The set was probably picked from earlier hits. The list is a sample of the results. Values without a mark were called inactive.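 Rule for the calls: active = inhibition of yeast growth at or above a set limit in either of two repeat tests at 20 µM; inactive = the rest.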
# Experiment: tim10-1 ts yeast growth inhibition, retested – single concentration, luminescence, S. cerevisiae, confirmation (AID 463213)
# Conditions: S. cerevisiae tim10-1 ts strain growth, BacTiter-Glo, 24 h; at 20 µM; active compounds read high
row,Structure (SMILES),inhibition
1,CCCCCn1c(=O)c(C(=O)Nc2c(C)n(C)n(-c3ccccc3)c2=O)c(O)c2ccccc21,6.15%
2,N#CC1=C(N)Oc2c(c(=O)oc3ccccc23)C1c1ccccc1OC(=O)c1cccs1 (stereo not given),22.8%
3,COc1cccc(N2C(=O)NC(=O)/C(=C\c3ccc([N+](=O)[O-])s3)C2=O)c1,76.5% (active)
4,O=C1NC(=O)N(c2ccccc2)C(=O)/C1=C/c1ccc([N+](=O)[O-])s1,75.3% (active)
5,Cc1nc2ccccn2c1P(=S)(N1CCCCC1)N1CCCCC1,38.4% (active)
